Assay results reported in PubChem BioAssay (NCI).
Compounds without any hit were thinned out: in the full panel of roughly 79,000, 15% have a hit. No stated cut-off is given here; in the data, active means growth inhibition above about 70%; inactive means the rest.

Legend:
[1] = NCI Yeast Anticancer Drug Screen. Data for the rad50 strain (AID 155);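 further: 0% = growth of vehicle-only cultures of the same strain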; details: S. cerevisiae rad50 strain growth inhibition; at 50.0 µM; hits give high values
Method in brief: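 Genetically altered yeast (DNA repair pathway); compound treatment; growth inhibition vs vehicle ctrl.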

[2] = NCI Yeast Anticancer Drug Screen. Data for the mec2-1 strain (AID 157); details: S. cerevisiae mec2-1 strain, at 50.0 µM, hits give high values
Method in brief: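 Strain: mec2-1 (DNA repair/cell cycle alteration). Compound exposure, then growth measured; inhibition expressed relative to vehicle.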

[3] = NCI Yeast Anticancer Drug Screen. Data for the sgs1 mgt1 strain (AID 161);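 further: 0% = growth of cultures given vehicle only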; details: S. cerevisiae sgs1 mgt1 strain, at 50.0 µM, hits give high values
Method in brief: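 Genetically altered yeast, compound exposure, growth inhibition relative to vehicle.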

[4] = NCI Yeast Anticancer Drug Screen. Data for the cln2 rad14 strain (AID 165);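 further: 0% = growth equal to vehicle treated cultures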; details: S. cerevisiae cln2 rad14 strain, at 50.0 µM, hits give high values
Method in brief: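 Compounds are applied to the cln2 rad14 yeast strain, and growth is then compared with that of vehicle-treated cultures to give inhibition.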

[5] = NCI Yeast Anticancer Drug Screen. Data for the bub3 strain (AID 167); details: S. cerevisiae bub3 mutant strain, at 50.0 µM, hits give high values
Method in brief: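 Yeast carrying a defined mutation is treated with each compound, and growth is compared with that of vehicle-exposed cells to give inhibition.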

[6] = NCI Yeast Anticancer Drug Screen. Data for the mlh1 rad18 strain (AID 175); details: S. cerevisiae mlh1 rad18 strain growth inhibition; at 50.0 µM; hits give high values
Method in brief: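 Read-out is yeast growth inhibition, calculated against vehicle-only controls. The compound was applied to a strain engineered with DNA damage repair alterations.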

Measured: growth inhibition

Clc1cccc2nsnc12
inactive: [1] 12.9% | [2] -12.1% | [3] -3.15% | [4] -49% | [5] 5.15% | [6] 6.1%

CCC(/C(=N/NC(=O)C[N+](C)(C)C)c1ccccc1)C1OC(=O)c2ccccc21 (stereo not given)
inactive: [1] 15.2% | [2] 2.15% | [3] 16.1% | [4] 23.2% | [5] 19.4% | [6] 18.4%

COc1ccc(NNc2ccc(OC)cc2)cc1
inactive: [1] 0.95% | [2] 7.65% | [3] -4.7% | [4] 17.9% | [5] -5.1% | [6] -9.5%

CO/C(Cc1cc(O)cc(O)c1)=N\N
inactive: [1] -0.45% | [2] 6.3% | [3] 1.25% | [4] -5.65% | [5] 7.85% | [6] -4.1%

N#Cc1ccc(S(=O)(=O)c2ccc(C#N)cc2)cc1
inactive: [1] 1% | [2] -17.6% | [3] 11.3% | [4] 24.4% | [5] 12% | [6] -19.4%

COc1cccc(CN(CC(=O)O)S(=O)(=O)c2ccc(C)cc2)c1
inactive: [1] -6.2% | [2] 11.3% | [3] -1% | [4] -46.6% | [5] -23.6% | [6] 6.85%

CC(O)C(=O)N1CCOCC1 (stereo not given)
inactive: [1] 3.5% | [2] -3.65% | [3] -0.7% | [4] -24.9% | [5] 4.25% | [6] -23.3%

CC(=O)OCCc1nnnn1C
inactive: [1] 4.9% | [2] -9.95% | [3] -14.6% | [4] -22.5% | [5] 2.45% | [6] 10.4%

Cn1[nH]c(=O)c2ncccc2c1=O
inactive: [1] -4.7% | [2] -10.1% | [3] -13.5% | [4] -87.8% | [5] -10.3% | [6] 4.95%

c1ccc(-c2cnc(C3CCCCC3)o2)cc1
inactive: [1] 28% | [2] -14.1% | [3] 14.8% | [4] 10.2% | [5] 17.1% | [6] 5.55%

NCCNC(c1ccccc1)C(O)c1ccccc1 (stereo not given)
inactive: [1] -8.7% | [2] -0.7% | [3] -1.25% | [4] -33.9% | [5] -41.2% | [6] -4.25%

Nc1ccc([N+](=O)[O-])c(Cl)c1
inactive: [1] 5.35% | [2] -8.3% | [3] -11% | [4] -18.1% | [5] -13.1% | [6] 13.3%

CN[C@H]1CC[C@]23C[C@]24CC[C@]2(C)[C@@H]([C@H](C)N(C)C)CC[C@@]2(C)[C@@H]4CC[C@H]3C1(C)C
inactive: [1] 1.3% | [2] -4.65% | [3] 9.2% | [4] 6.35% | [5] 8.25% | [6] -63.8%

CC1(C(=O)O)CCC(C(=O)Nc2ccccc2)C1(C)C (stereo not given)
inactive: [1] -11.2% | [2] -20.6% | [3] 5.05% | [4] -0.35% | [5] -13.1% | [6] 1.9%

[Co+2].[NH-]C(Cc1ccc(O)cc1)C(=O)O.[NH-]C(Cc1ccc(O)cc1)C(=O)O (stereo not given)
inactive: [1] 56.5% | [2] 10.2% | [3] 5.8% | [4] 16.3% | [5] 16% | [6] 34%

CCN(CC)CCOC1CCCCC1Cc1ccccn1 (stereo not given)
inactive: [1] -1.55% | [2] 14.8% | [3] 8.85% | [4] -25.2% | [5] -3.65% | [6] 5.85%

O=S(=O)(N/N=C/c1c(Cl)cccc1Cl)c1ccccc1
inactive: [1] 18.9% | [2] 12.1% | [3] 11.9% | [4] -9.35% | [5] 9.65% | [6] 31.5%

Fc1ccc2nncc(SCc3ccc(Cl)c(Cl)c3)c2c1
inactive: [1] -1% | [2] 0.15% | [3] 3.8% | [4] -11.2% | [5] 18.4% | [6] -2.05%

Cc1cc[n+]2c(c1)-c1cc(C)cc[n+]1CC2
inactive: [1] 26.7% | [2] 1.15% | [3] 14.3% | [4] -10.8% | [5] 0.6% | [6] 6.3%

O=C(Cc1nc2ccccc2o1)C(=O)Nc1ccc(Cl)cc1Cl
inactive: [1] 10.7% | [2] -4.6% | [3] 0.8% | [4] 17.1% | [5] -15.7% | [6] 16.2%

Cn1c2ccccc2c2ccc3c(c21)C(=O)C(c1ccccc1)=CC3=O
inactive: [1] 19.7% | [2] -21.2% | [3] -10.3% | [4] 17.6% | [5] -28.3% | [6] -5.85%

CC1=NN(c2ccccc2)C(=O)CC1
inactive: [1] -3.65% | [2] -8.8% | [3] 26.5% | [4] 16.6% | [5] 16.3% | [6] 5.05%

C=NNC(=O)c1ccncc1
inactive: [1] -10.4% | [2] -6.1% | [3] 6.4% | [4] -37.5% | [5] 12.8% | [6] 5.9%

CCOC(=O)C1CC1c1c(C)c2cc3[nH]c(cc4nc(cc5nc(cc1[nH]2)C(C)=C5CCC(=O)OC)C(CCC(=O)OC)=C4C)c(C)c3C1CC1C(=O)OCC (stereo not given)
inactive: [1] -7.25% | [2] 36.5% | [3] 29.5% | [4] -19.4% | [5] -6.15% | [6] 39.2%

C/C=C(/C)C(=O)O[C@@H]1c2c(C)coc2C(=O)[C@@]2(OC(C)=O)CCC[C@@](C)(O)[C@@]12C
inactive: [1] 26.8% | [2] 9.55% | [3] 24.3% | [4] 22.6% | [5] 39.4% | [6] 43.9%

Cc1ccc(C2=C(Cl)C(=O)C(c3ccc(C)cc3)=C(Cl)C2=O)cc1
inactive: [1] -15.8% | [2] 10.3% | [3] -13.8% | [4] -3.95% | [5] -57.5% | [6] -14.4%

COc1cc([C@@H]2OCC3C(c4ccc5c(c4)OCO5)OCC32)cc(OC)c1OC (stereo not given in full)
inactive: [1] 9.9% | [2] -17.2% | [3] 24.2% | [4] 28.6% | [5] 43.4% | [6] 18.4%

COC(=O)C(NC(=O)C(=O)NC(C(=O)OC)C(C)(C)S)C(C)(C)S (stereo not given)
inactive: [1] 3.85% | [2] -9.1% | [3] -2.3% | [4] -12.7% | [5] -5% | [6] 4.25%

CSC(=NCCN=C(NS(=O)(=O)c1ccc(Cl)cc1)SC)NS(=O)(=O)c1ccc(Cl)cc1
inactive: [1] 5.95% | [2] -5.3% | [3] 7.15% | [4] 1.5% | [5] 4.15% | [6] 5.8%

CCCOC(=O)c1ccc(C(C)C)cc1
inactive: [1] 1.1% | [2] 0.8% | [3] -5.3% | [4] 3.7% | [5] 2.25% | [6] -1%

COc1cc(/C=N/N2CC(=O)N(c3cccc(Cl)c3)CC2=O)cc(OC)c1
inactive: [1] -1.65% | [2] 5.7% | [3] -1.6% | [4] -12.8% | [5] -4.65% | [6] 26.7%

CC(=O)CCC(=O)C(=[N+]=[N-])S(=O)(=O)c1ccccc1
inactive: [1] -15.6% | [2] -0.2% | [3] -26.1% | [4] 2.85% | [5] -9.7% | [6] -9.2%

Clc1ccc(CSCSCc2ccc(Cl)cc2)cc1
inactive: [1] 5.95% | [2] -15.3% | [3] 10.8% | [4] -40.9% | [5] 19.6% | [6] 4.3%

Cc1cc2c(=O)c(C)c[nH]c2cc1Cl
inactive: [1] -21.6% | [2] 5.2% | [3] -2.6% | [4] -46.1% | [5] -10.6% | [6] -7.55%

CSC(=O)Oc1ccc([N+](=O)[O-])cc1
inactive: [1] 6.25% | [2] 1.55% | [3] -6.7% | [4] -38.3% | [5] 12.5% | [6] -2.9%

CC(=O)Nc1ccc(O)c(CN2CCN(c3ccccc3)CC2)c1
inactive: [1] 33.1% | [2] 16% | [3] 17.6% | [4] 47.2% | [5] 12.1% | [6] 20.3%

CC(C)c1cc(C(C)C)c(Cc2c(C(C)C)cc(C(C)C)cc2C(C)C)c(C(C)C)c1
inactive: [1] 15% | [2] 14.2% | [3] 0.3% | [4] 0.55% | [5] -2% | [6] 20.3%

CC1CC(C2=CC=CCS2)=Nc2ccccc2S1 (stereo not given)
inactive: [1] -8.25% | [2] -16.2% | [3] 33.5% | [4] 19.9% | [5] 5.3% | [6] 18.8%

[N-]=[N+]=NC[C@H]1OCO[C@H](CN=[N+]=[N-])[C@@H](OCCOCCCl)[C@@H]1OCCOCCCl
inactive: [1] -13.1% | [2] -23.4% | [3] -10.6% | [4] -21.1% | [5] -28.8% | [6] -15.8%

COc1ccc(/C(=N/NC(=O)NN)C(c2ccc(OC)cc2)C2(O)CNc3c(Cl)cc(Cl)cc32)cc1 (stereo not given)
inactive: [1] 1.75% | [2] 14.4% | [3] -9.15% | [4] -16.4% | [5] 16.4% | [6] 12.7%
